The term AC50 denotes the concentration giving half of the maximal activity seen.

Nine compounds from PubChem BioAssay (EPA / NIEHS) can be followed below.

The structures appear in SMILES notation. Inconclusive results are not listed. Activity calls are given as the source filed them. How the source made its calls: active means hit-call score of the fitted dose curve at least 0.9, where 1 is the maximum; inconclusive means response in the unintended direction; inactive means score below 0.9.

The target of experiment [1] is Estrogen receptor beta (Homo sapiens) (UniProt Q92731). The experiment is described as follows: OT_ER_ERbERb_0480: Odyssey Thera (OT) 8-hour HEK293T Protein-Complementation Assay for Estrogen Receptor-beta/-beta Homodimer (AID 2283357).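 Further: active means signal gain over DMSO baseline.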 The essentials: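 Fluorescence intensity, nuclear for agonists and nuclear plus cytoplasmic for antagonists, was quantified by laser scanning cytometry versus vehicle after 8 h treatment. The cells were HEK293T stably carrying ER beta LBD fragment-complementation partners.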

For experiment [2], the target named is Glucocorticoid receptor (Homo sapiens) (UniProt P04150). Kind of experiment: NVS_NR_hGR: NovaScreen (NVS) Nuclear Receptor Binding Assay for human Glucocorticoid Receptor (GR) (AID 2283363).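 On AC50: activity is loss of specific radioligand binding signal relative to DMSO.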 The essentials: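 Cell-free radioligand displacement assay on extracted human GR, read 16 h after dosing by filter-based scintillation counting. Screened in duplicate at 25 uM, then concentration series for actives; loss of signal versus DMSO baseline.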

For experiment [3], the target named is guinea pig Sigma Receptor, Non-selective Binding, SIGMAR1 (gene 100135589) (UniProt Q60492). The experiment is described as follows: NVS_OR_gSIGMA_NonSelective: NovaScreen (NVS) Nuclear Receptor Binding Assay for guinea pig Sigma Receptor, Non-selective Binding (AID 2283367). Summed up: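 Radioligand displacement on guinea pig brain membranes, read by filter-based scintillation counting 1 h after dosing. Loss of signal versus DMSO; initial duplicate single-point screen at 25 uM, actives followed in concentration series.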

The target in experiment [4] is human Dopamine Transporter (DAT), SLC6A3 (gene 6531) (UniProt Q01959). The experiment is described as follows: NVS_TR_hDAT: NovaScreen (NVS) Transporter Assay for human Dopamine Transporter (DAT) (AID 2283374).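 Further: activity means loss of bound radioligand signal relative to DMSO.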 The essentials:
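Cell-free radioligand displacement binding at human DAT, 1 h after dosing, with filtration and scintillation counting. Primary screen in duplicate at 25 uM, actives then in concentration series. Loss of bound signal versus DMSO scored.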

The target of experiment [5] is Peroxisome proliferator-activated receptor gamma (Homo sapiens) (UniProt P37231). The experiment is described as follows: NVS_NR_hPPARg: NovaScreen (NVS) Nuclear Receptor Binding Assay for human Peroxisome Proliferator-activated Receptor gamma (PPARg) (AID 2283370). The essentials: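 Fluorescence polarization measures competitive binding to extracted PPARg in a cell-free format. Reading is taken at 2 h; activity is signal loss relative to DMSO. Screening at 25 uM in duplicate preceded confirmatory dose series.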

Experiment [6] deals with PGR (gene 5241) (UniProt P06401). The experiment is described as follows: NVS_NR_hPR: NovaScreen (NVS) Nuclear Receptor Binding Assay for human Progestron Receptor (PR) (AID 2283360).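 Further: active means loss of bound radioligand signal versus DMSO baseline.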 Summed up: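 Cell-free radioligand binding using receptor protein extracted from T47D cells, read by scintillation counting 18 hours after dosing. Loss of signal relative to DMSO baseline indicates displacement; primary screen single concentration 25 uM in duplicate, actives followed in concentration series.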

The target in experiment [7] is human Thyroid Receptor Alpha (TRa), THRA (gene 7067) (UniProt P10827). The experiment is described as follows: NVS_NR_hTRa_Antagonist: NovaScreen (NVS) Nuclear Receptor Binding Assay for human Thyroid Receptor Alpha Antagonism (TRa) (AID 2283362). Summed up:
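Chemicals were first screened in duplicate at 25 uM, then actives were retested in concentration series. Binding to the extracted receptor was measured 1 h after dosing by AlphaLISA chemiluminescence, with decreased signal versus DMSO scored as activity.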

Experiment [8] has as its target rat Androgen Receptor (AR), Ar (gene 24208) (UniProt P15207). The experiment is described as follows: NVS_NR_rAR: NovaScreen (NVS) Nuclear Receptor Binding Assay for rat Androgen Receptor (AR) (AID 2283366). The essentials: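 Cell-free radioligand binding on extracts of prostate from testosterone-pretreated rats, read by filter-based scintillation counting 18 h after dosing. Loss of bound signal fitted positively versus DMSO; primary screen in duplicate at 25 uM, actives followed up in concentration series.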

For experiment [9], the system named is guinea pig Dopamine Transporter (DAT), gene 100714898. Kind of experiment: NVS_TR_gDAT: NovaScreen (NVS) Transporter Assay for guinea pig Dopamine Transporter (DAT) (AID 2283369).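 Further: active compounds lower bound radioligand signal relative to DMSO.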 Summed up: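 Test chemicals were incubated 2 h with guinea pig striatal membranes and a radioligand; bound label was separated by filtration and counted. Screening ran at 25 uM, followed by concentration-response testing to a 50 uM maximum.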

For experiment [10], the target named is Retinoic acid receptor alpha (Homo sapiens) (UniProt P10276). Kind of experiment: NVS_NR_hRAR_Antagonist: NovaScreen (NVS) Nuclear Receptor Binding Assay for human Retinoic Acid Alpha Receptor Antagonism (RAR) (AID 2283358). Summed up: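 Cell-free TR-FRET binding assay with extracted human RARalpha in antagonist mode, read 2 h after dosing. Loss of signal was fitted relative to DMSO; the primary screen used 25 uM in duplicate, with concentration series on follow-up.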

Experiment [11] relates to rat Norepinephrine Transporter (NET), gene 83511. The experiment is described as follows: NVS_TR_rNET: NovaScreen (NVS) Transporter Assay for rat Norepinephrine Transporter (NET) (AID 2283373). Summed up: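 Rat forebrain membranes; radioligand binding measured by filter-based scintillation counting 1 hour after dosing. Loss of specific binding versus DMSO baseline scored; primary screen in duplicate at 25 uM, actives followed up in concentration series.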

In experiment [12] the target is Norway rat Vesicular Monoamine Transporter (VMAT2), neurotransmitter transporter, Slc18a2 (gene 25549) (UniProt Q01827). The experiment is described as follows: NVS_TR_rVMAT2: NovaScreen (NVS) Transporter Assay for Norway rat Vesicular Monoamine Transporter (VMAT2), neurotransmitter transporter (AID 2283376).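 Further: actives lower the bound radioligand signal below the DMSO level.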 Summed up:
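Radioligand displacement binding on rat forebrain tissue preparation, filter-based scintillation read-out 1 hour after dosing. Primary screen in duplicate at 25 uM, then concentration series for actives; loss of signal versus DMSO.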

Experiment [13] concerns the target human Norepinephrine Transporter (NET), SLC6A2 (gene 6530) (UniProt P23975). Kind of experiment: NVS_TR_hNET: NovaScreen (NVS) Transporter Assay for human Norepinephrine Transporter (NET) (AID 2283377).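 Further: displacement of radioligand from human NET seen as loss of scintillation signal.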 The essentials: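 Cell-free radioligand binding using CHO-derived membrane protein expressing human NET, read by filter scintillation counting 1 h after dosing; loss of signal vs DMSO. Initial duplicate screen at 25 uM, actives retested in concentration series.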

Experiment [14] concerns the target human Adenosine Transporter (Adot), SLC29A1 (gene 2030) (UniProt Q99808). The experiment is described as follows: NVS_TR_hAdoT: NovaScreen (NVS) Transporter Assay for human Adenosine Transporter (Adot) (AID 2283368). Summed up:
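U937-derived membranes, cell-free radioligand binding, filter scintillation 1 h after dosing. 25 uM duplicate screen; hits (e.g. 30% inhibition) run in concentration-response up to 50 uM; loss of signal versus DMSO.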

For experiment [15], the target named is human Serotonin Transporter (SERT), SLC6A4 (gene 6532) (UniProt P31645). The experiment is described as follows: NVS_TR_hSERT: NovaScreen (NVS) Transporter Assay for human Serotonin Transporter (SERT) (AID 2283372). Summed up:
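Radioligand binding to native SERT in human platelet membranes, read by filter-based scintillation counting 1 h after dosing. Primary screen in duplicate at 25 uM; actives followed up in concentration series; loss of signal versus DMSO baseline.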

Experiment [16] deals with rat Serotonin Transporter (SERT), Slc6a4 (gene 25553) (UniProt P31652). Kind of experiment: NVS_TR_rSERT: NovaScreen (NVS) Transporter Assay for rat Serotonin Transporter (SERT) (AID 2283375). Summed up: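 Steps: rat forebrain membranes dosed with chemical (25 uM duplicate primary; concentration series for actives); 1 h incubation; labelled ligand bound, filtered, counted by scintillation. Activity scored as signal loss vs DMSO.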

Sequence of Peroxisome proliferator-activated receptor gamma (Homo sapiens) (P37231 whole entry, looked up): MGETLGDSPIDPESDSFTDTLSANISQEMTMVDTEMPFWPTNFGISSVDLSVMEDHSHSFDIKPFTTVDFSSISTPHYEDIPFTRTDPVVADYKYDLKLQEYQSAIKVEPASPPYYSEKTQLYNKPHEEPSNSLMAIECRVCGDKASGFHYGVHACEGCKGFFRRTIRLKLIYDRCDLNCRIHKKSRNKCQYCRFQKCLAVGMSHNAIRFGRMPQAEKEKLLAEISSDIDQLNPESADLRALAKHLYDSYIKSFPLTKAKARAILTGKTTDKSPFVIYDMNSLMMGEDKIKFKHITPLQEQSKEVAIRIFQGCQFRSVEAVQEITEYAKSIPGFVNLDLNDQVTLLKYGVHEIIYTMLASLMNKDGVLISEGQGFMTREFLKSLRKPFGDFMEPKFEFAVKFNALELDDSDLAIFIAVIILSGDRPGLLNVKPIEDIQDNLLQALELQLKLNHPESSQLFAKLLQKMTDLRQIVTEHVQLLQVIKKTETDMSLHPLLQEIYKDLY
Sequence of Estrogen receptor beta (Homo sapiens) (Q92731 whole entry, looked up, the tested form may be a part): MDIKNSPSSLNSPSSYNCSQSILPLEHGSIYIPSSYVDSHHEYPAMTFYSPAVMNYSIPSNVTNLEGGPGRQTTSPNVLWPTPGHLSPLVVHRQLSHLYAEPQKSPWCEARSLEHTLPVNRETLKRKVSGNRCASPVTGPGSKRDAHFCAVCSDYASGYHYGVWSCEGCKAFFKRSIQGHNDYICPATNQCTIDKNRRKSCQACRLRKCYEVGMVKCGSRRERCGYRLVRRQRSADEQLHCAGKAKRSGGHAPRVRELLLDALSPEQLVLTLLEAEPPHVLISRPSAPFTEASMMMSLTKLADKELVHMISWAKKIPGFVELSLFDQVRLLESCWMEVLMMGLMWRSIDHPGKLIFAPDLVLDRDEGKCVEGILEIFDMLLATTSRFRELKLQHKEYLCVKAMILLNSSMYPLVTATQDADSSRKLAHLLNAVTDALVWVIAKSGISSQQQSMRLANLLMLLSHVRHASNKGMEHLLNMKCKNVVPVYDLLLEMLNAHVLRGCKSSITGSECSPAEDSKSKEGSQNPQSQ
Sequence of guinea pig Sigma Receptor, Non-selective Binding, SIGMAR1 (gene 100135589) (Q60492 whole entry, looked up): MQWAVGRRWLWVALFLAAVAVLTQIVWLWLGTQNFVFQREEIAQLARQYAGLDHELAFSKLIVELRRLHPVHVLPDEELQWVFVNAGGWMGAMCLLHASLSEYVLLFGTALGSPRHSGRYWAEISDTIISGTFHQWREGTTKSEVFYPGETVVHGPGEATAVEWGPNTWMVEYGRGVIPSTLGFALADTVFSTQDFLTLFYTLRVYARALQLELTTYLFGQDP
Sequence of PGR (gene 5241) (P06401 whole entry, looked up): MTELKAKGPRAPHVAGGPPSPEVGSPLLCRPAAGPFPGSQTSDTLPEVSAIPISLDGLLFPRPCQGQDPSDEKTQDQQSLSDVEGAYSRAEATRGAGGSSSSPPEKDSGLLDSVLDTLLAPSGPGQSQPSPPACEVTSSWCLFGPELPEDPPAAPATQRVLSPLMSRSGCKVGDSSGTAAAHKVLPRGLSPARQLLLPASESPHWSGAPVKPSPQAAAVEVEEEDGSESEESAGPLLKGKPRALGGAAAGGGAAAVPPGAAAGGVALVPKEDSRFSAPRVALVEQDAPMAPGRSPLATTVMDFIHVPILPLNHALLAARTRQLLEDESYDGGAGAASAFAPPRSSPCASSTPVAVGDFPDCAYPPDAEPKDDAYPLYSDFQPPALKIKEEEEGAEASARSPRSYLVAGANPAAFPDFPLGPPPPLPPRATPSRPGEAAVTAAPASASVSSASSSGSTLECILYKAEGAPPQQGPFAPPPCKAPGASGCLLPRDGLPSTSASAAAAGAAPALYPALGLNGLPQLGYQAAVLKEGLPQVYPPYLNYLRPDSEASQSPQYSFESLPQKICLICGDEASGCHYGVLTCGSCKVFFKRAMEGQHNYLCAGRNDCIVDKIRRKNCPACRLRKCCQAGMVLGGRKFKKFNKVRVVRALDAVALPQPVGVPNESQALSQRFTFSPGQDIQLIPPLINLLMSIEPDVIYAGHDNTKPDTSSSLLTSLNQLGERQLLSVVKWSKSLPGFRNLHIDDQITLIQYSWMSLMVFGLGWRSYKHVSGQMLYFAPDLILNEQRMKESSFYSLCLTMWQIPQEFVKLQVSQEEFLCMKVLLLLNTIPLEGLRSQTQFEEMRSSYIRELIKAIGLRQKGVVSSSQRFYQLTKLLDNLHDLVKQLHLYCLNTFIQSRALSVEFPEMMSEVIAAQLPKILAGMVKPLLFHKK
Sequence of Glucocorticoid receptor (Homo sapiens) (P04150 whole entry, looked up): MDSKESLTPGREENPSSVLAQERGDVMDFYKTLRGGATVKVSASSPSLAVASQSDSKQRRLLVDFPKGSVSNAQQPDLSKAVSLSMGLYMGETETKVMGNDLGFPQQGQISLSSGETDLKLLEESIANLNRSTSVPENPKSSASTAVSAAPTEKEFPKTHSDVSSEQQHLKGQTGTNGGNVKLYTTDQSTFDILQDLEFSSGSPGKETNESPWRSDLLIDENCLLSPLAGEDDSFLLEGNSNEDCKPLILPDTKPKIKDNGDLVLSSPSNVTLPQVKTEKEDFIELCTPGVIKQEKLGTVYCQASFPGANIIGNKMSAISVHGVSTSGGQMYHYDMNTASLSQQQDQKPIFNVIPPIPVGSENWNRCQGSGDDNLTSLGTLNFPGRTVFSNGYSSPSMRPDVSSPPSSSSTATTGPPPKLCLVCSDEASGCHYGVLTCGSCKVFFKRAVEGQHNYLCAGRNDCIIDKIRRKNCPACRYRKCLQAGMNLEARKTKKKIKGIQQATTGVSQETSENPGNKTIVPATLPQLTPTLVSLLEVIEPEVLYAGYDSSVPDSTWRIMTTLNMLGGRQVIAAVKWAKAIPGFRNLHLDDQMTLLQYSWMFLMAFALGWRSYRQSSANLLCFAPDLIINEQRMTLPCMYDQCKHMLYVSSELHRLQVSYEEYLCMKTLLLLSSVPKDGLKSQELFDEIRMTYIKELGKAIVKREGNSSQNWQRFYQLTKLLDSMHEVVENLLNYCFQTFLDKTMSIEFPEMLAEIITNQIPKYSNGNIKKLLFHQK
Sequence of human Dopamine Transporter (DAT), SLC6A3 (gene 6531) (Q01959 whole entry, looked up): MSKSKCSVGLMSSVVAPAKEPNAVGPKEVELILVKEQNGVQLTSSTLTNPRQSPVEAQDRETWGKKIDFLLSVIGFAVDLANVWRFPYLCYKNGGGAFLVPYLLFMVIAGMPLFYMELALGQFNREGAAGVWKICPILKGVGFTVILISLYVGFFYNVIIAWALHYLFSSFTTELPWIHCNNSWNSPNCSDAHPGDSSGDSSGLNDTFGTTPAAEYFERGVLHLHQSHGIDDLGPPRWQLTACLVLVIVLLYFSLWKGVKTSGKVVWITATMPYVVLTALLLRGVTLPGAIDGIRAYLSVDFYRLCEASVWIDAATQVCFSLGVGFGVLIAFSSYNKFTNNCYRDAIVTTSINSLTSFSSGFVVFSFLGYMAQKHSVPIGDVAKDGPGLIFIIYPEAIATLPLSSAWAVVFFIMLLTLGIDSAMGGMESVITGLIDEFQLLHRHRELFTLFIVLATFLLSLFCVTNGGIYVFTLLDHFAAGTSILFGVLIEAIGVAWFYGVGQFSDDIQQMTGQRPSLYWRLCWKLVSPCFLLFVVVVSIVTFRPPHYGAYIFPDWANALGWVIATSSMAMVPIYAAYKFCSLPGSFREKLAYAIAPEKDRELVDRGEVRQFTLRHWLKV
Sequence of human Norepinephrine Transporter (NET), SLC6A2 (gene 6530) (P23975 whole entry, looked up): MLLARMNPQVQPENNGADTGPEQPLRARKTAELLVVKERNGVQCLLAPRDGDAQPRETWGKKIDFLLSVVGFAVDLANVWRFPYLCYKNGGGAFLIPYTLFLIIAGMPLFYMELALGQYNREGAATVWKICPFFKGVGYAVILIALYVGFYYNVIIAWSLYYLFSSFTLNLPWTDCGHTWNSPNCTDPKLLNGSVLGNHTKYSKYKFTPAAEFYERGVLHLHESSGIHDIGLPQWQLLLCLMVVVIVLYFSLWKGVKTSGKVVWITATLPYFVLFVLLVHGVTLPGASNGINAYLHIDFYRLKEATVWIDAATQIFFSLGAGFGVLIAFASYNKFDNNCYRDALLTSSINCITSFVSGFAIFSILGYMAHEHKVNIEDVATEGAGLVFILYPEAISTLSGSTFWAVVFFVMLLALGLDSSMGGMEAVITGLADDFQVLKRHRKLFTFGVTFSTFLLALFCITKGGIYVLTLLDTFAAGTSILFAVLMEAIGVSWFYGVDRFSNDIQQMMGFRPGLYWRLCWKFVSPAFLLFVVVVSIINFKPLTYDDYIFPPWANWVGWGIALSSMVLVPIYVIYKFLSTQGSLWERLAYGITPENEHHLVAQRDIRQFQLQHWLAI
Sequence of Norway rat Vesicular Monoamine Transporter (VMAT2), neurotransmitter transporter, Slc18a2 (gene 25549) (Q01827 whole entry, looked up): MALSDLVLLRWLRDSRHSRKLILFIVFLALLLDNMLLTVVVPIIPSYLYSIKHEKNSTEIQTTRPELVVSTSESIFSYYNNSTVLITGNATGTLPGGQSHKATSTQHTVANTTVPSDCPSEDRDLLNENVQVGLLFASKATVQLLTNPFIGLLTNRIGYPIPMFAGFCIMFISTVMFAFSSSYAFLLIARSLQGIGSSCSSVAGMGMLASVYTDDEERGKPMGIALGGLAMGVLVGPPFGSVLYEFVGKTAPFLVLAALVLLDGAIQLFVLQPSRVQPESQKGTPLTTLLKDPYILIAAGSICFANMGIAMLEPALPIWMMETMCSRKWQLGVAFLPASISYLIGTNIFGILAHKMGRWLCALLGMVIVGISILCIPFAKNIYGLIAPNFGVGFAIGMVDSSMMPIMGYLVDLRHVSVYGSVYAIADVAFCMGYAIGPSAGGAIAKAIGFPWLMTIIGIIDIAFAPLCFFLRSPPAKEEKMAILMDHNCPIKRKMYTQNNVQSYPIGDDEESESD

`FC(F)C(F)(F)OCC(Cn1cncn1)c1ccc(Cl)cc1Cl` (centres undefined): the compound was called inactive in experiment [1]. For the same compound, the AC50 was 8.87 µM (active) in [2], 16.5 µM (active) in experiment [3] and 7.59 µM (active) in experiment [4].

Consider `CCC(=NOC/C=C/Cl)C1=C(O)CC(C2CCOCC2)CC1=O` (centres undefined), for which the result in experiment [1] and in experiment [5] was inactive.

In the case of `C=C(C)[C@H]1Cc2c(ccc3c2O[C@@H]2COc4cc(OC)c(OC)cc4[C@@H]2C3=O)O1`, the compound was called inactive in [6], in experiment [7], in [8], in experiment [9], in experiment [5] and in experiment [4]. The AC50 in experiment [2] was 0.425 µM (active).

Take `C#CC(C)(C)NC(=O)c1cc(Cl)cc(Cl)c1`: the outcome in experiment [10] and in [2] was inactive. Also, the AC50 in experiment [3] is 1.94 µM (active).

As for `CCC(=O)Nc1ccc(Cl)c(Cl)c1`, the AC50 was 9.51 µM (active) in experiment [3]; 4.96 µM (active) in experiment [11]; 6.22 µM (active) in [4]; 23.3 µM (active) in experiment [12]; 4.14 µM (active) in [13].

With `CCCSP(=O)(OCC)SCCC`, the outcome in experiment [6], in experiment [2], in experiment [8] and in experiment [5] was inactive.

`CCOP(=O)(OCC)Oc1cc(C)nc(C(C)C)n1`: the result in experiment [1], in experiment [6], in experiment [7] and in experiment [5] was inactive.

In the case of `CC(C)=CC1C(C(=O)OCN2C(=O)C3=C(CCCC3)C2=O)C1(C)C` (centres undefined), the AC50 in [14] was 25 µM (active). In addition, the call in [9], in [15], in [4] and in experiment [16] was inactive.

On to `C[Si](Cn1cncn1)(c1ccc(F)cc1)c1ccc(F)cc1`, for which the outcome in experiment [1] and in [6] was inactive. Besides, the AC50 in experiment [4] was 9.33 µM (active); in experiment [12], 14.1 µM (active); in experiment [13], 2.86 µM (active).
